According to PubChem BioAssay (NCI):
Compounds without any hit were thinned out: in the full panel of roughly 83,000, 20% have a hit.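 Results are percent growth after 48 hours of single-concentration exposure. 100 means growth as in untreated cells, lower positive values show inhibition; negative values down to -100 show cell death.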 Activity calls are given as the source filed them. The calls were made as follows: active = growth percent below 10; inactive = the rest.

What was measured:
Assay in all cases: NCI-60 one-dose screen, 48 h (100 = growth as untreated, 0 = no growth, -100 = all killed)
Details in all cases: 10 µM
NCI-H23 lung = tested on: NCI-H23 lung
NCI-H226 lung = tested on: NCI-H226 lung
HOP-62 NSCLC = tested on: HOP-62 NSCLC
NCI-H460 lung = tested on: NCI-H460 lung
NCI-H522 lung = tested on: NCI-H522 lung
A549/ATCC NSCLC = tested on: A549/ATCC NSCLC
786-0 renal = tested on: 786-0 renal
COLO 205 colon = tested on: COLO 205 colon
DU-145 prostate = tested on: DU-145 prostate
K-562 leukemia = tested on: K-562 leukemia
MALME-3M melanoma = tested on: MALME-3M melanoma
MDA-MB-231 breast = tested on: MDA-MB-231 breast
RXF 393 renal = tested on: RXF 393 renal
SF-268 CNS = tested on: SF-268 CNS
SF-295 CNS = tested on: SF-295 CNS
SF-539 CNS = tested on: SF-539 CNS
UACC-257 melanoma = tested on: UACC-257 melanoma
M14 melanoma = tested on: M14 melanoma
HOP-92 NSCLC = tested on: HOP-92 NSCLC

Measured: growth

Nc1ccn(Cc2nnc(CCC(=O)c3nc4ccccc4[nH]3)o2)c(=O)n1
inactive: NCI-H23 lung 74.5% | NCI-H226 lung 73.7% | HOP-62 NSCLC 82% | NCI-H460 lung 34.6% | NCI-H522 lung 84.2% | A549/ATCC NSCLC 63.8% | 786-0 renal 97.2% | COLO 205 colon 103% | DU-145 prostate 98.4% | K-562 leukemia 79.8% | MALME-3M melanoma 90.9% | MDA-MB-231 breast 87.3% | RXF 393 renal 98.5% | SF-268 CNS 95.8% | SF-295 CNS 79.8% | SF-539 CNS 86.8% | UACC-257 melanoma 101% | M14 melanoma 89.8%

C#CC(C)(O)[C@@H]1C[C@H](CC(=O)O)C1(C)C (some centres not stated)
inactive: NCI-H23 lung 98% | NCI-H226 lung 111% | HOP-62 NSCLC 112% | NCI-H460 lung 116% | HOP-92 NSCLC 114% | A549/ATCC NSCLC 113% | 786-0 renal 110% | COLO 205 colon 122% | DU-145 prostate 112% | K-562 leukemia 118% | MDA-MB-231 breast 113% | RXF 393 renal 134% | SF-268 CNS 105% | SF-295 CNS 103% | SF-539 CNS 99.7% | UACC-257 melanoma 105% | M14 melanoma 105%

CC(C)(C)OC(=O)N1CCc2c(sc3ncnc(N/N=C/c4cccc5ccccc45)c23)C1
inactive: NCI-H23 lung 12.9% | NCI-H226 lung 31% | HOP-62 NSCLC 27.8% | NCI-H522 lung 16% | A549/ATCC NSCLC 23.8% | 786-0 renal 16.9% | COLO 205 colon 13.8% | DU-145 prostate 49.7% | MALME-3M melanoma 49.9% | MDA-MB-231 breast 45.6% | SF-268 CNS 46.7% | UACC-257 melanoma 40.6% | M14 melanoma 20.3%
active: NCI-H460 lung 4.98% | K-562 leukemia 7.07% | RXF 393 renal 2.63% | SF-295 CNS 1.31% | SF-539 CNS -11.3%

COc1cc(-c2nc3ccccc3o2)cc(CN2CCCCC2)c1O
inactive: NCI-H23 lung 22.1% | NCI-H226 lung 78.8% | HOP-62 NSCLC 49.7% | NCI-H460 lung 31.7% | NCI-H522 lung 65.9% | A549/ATCC NSCLC 34% | 786-0 renal 94.7% | COLO 205 colon 113% | DU-145 prostate 12.9% | K-562 leukemia 32.7% | MALME-3M melanoma 28.9% | MDA-MB-231 breast 70.9% | RXF 393 renal 94.8% | SF-268 CNS 68.2% | SF-295 CNS 32.5% | SF-539 CNS 83.5% | UACC-257 melanoma 75.2% | M14 melanoma 34.9%

NC1=NC(c2ccc(Cl)cc2)C2=C(N1)/C(=C/c1ccc(Cl)cc1)CCC2 (configuration not stated)
inactive: NCI-H23 lung 61.1% | NCI-H226 lung 109% | HOP-62 NSCLC 140% | NCI-H460 lung 91.3% | NCI-H522 lung 19.1% | A549/ATCC NSCLC 66.7% | 786-0 renal 90.4% | COLO 205 colon 92% | DU-145 prostate 97.2% | K-562 leukemia 43.5% | MALME-3M melanoma 97.7% | MDA-MB-231 breast 102% | RXF 393 renal 34.5% | SF-268 CNS 83.2% | SF-295 CNS 67.5% | SF-539 CNS 121% | UACC-257 melanoma 79.4% | M14 melanoma 11%

O=C(CCC(C(=O)c1ccccc1)c1ccccc1)c1ccccc1 (configuration not stated)
inactive: NCI-H23 lung 78.6% | NCI-H226 lung 83.1% | HOP-62 NSCLC 76.8% | NCI-H460 lung 76.2% | A549/ATCC NSCLC 61.9% | 786-0 renal 82.7% | COLO 205 colon 79.7% | DU-145 prostate 86.4% | K-562 leukemia 18.7% | MALME-3M melanoma 43.4% | MDA-MB-231 breast 77.9% | RXF 393 renal 78% | SF-268 CNS 85% | SF-295 CNS 36.9% | SF-539 CNS 99.9% | UACC-257 melanoma 90.5% | M14 melanoma 52.2%
active: NCI-H522 lung 3.51%

COC1=CC(=O)OC(c2ccc(OC)cc2)C1 (configuration not stated)
inactive: NCI-H23 lung 89.2% | NCI-H226 lung 110% | HOP-62 NSCLC 105% | NCI-H460 lung 109% | HOP-92 NSCLC 98.1% | A549/ATCC NSCLC 108% | 786-0 renal 109% | COLO 205 colon 108% | DU-145 prostate 113% | K-562 leukemia 130% | MDA-MB-231 breast 100% | RXF 393 renal 113% | SF-268 CNS 96.5% | SF-295 CNS 91.7% | SF-539 CNS 104% | UACC-257 melanoma 104% | M14 melanoma 122%

COc1ccc(-c2n[nH]nc2-c2cc(OC)c(OC)c(OC)c2)cc1
inactive: NCI-H23 lung 10.8% | NCI-H226 lung 63.2% | HOP-62 NSCLC 46.2% | A549/ATCC NSCLC 20.4% | 786-0 renal 16.9% | MALME-3M melanoma 37.3% | MDA-MB-231 breast 14.8% | RXF 393 renal 33.3% | SF-295 CNS 13.7% | SF-539 CNS 10.3% | UACC-257 melanoma 69.1% | M14 melanoma 12.2%
active: NCI-H460 lung 2.7% | NCI-H522 lung -24.5% | COLO 205 colon -18.5% | DU-145 prostate -14.1% | K-562 leukemia 8.16% | SF-268 CNS 9.64%
